From PubChem BioAssay
BaF3 tox – counter-screen for JAK2V617F inhibitors: parental Ba/F3 viability inhibitors; 220,000 tested, 1.1% active; inhibition, % at 5.6 µM; CellTiter-Glo ATP luminescence; AID 1486;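 active means inhibition above a per-campaign cutoff, the mean inhibition of all tested compounds plus 3 SD, cut at about 27% in these data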
aSyn UTR inh – MLPCN primary screen, SNCA 5' untranslated region; 300,000 tested, 0.82% active; AID 1813; alpha-synuclein 5'UTR reporter, inhibitor activity; inhibition, % (tested at 7.5 µM); in the data active means inhibition above about 60%;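 further: H4 neuroglioblastoma cells stably carrying SNCA 5'UTR luciferase fusion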
IEC-6 tox – IEC-6 cytotoxicity, counter-screen for KLF5 inhibitors; luminescence viability; inhibition, % at 5 µM; 290,000 tested, 0.78% active; AID 1825
KLF5 inhibitor – suppresses KLF5 promoter-driven expression. inhibition, % at 5 µM. AID 1700. 290,000 tested, 0.23% active. DLD-1 KLF5 promoter-luciferase reporter, luminescence;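 active means inhibition above a per-plate limit of that plate's mean compound inhibition plus 3 SD, cut at about 60% in these data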;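 further: higher means less KLF5 promoter-driven luciferase light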
APP transl inh – APP translation inhibition; SH-SY5Y APP 5'UTR-luciferase reporter, luminescence; inhibition, % at 2 µM; 190,000 tested, 0.82% active; AID 1285;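 active means inhibition above a set limit, derived from the sample mean plus 3 SD, cut at about 45% in these data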
Ba/F3 V617F tox – reduce viability of Ba/F3 cells dependent on JAK2V617F; Ba/F3 EpoR-JAK2V617F viability, ATP luminescence; inhibition, % at 5.6 µM; 220,000 tested, 1.1% active;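 active means inhibition above the campaign mean plus 3 SD over all tested compounds, cut at about 24% in these data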;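 further: cytokine-independent growth of Ba/F3 cells driven by EpoR plus mutant JAK2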
IEC-6 cytotox cf – confirmation of cytotoxic compounds in rat IEC-6 intestinal epithelial cells; shares compounds with IEC-6 tox; IEC-6 rat intestinal epithelial viability, luminescence; inhibition, % at 5 µM; 1,900 tested, 63% active
Of the large screens only hits and unclear results are named; the others gave an inactive call (follow-up assays come after a bar, where shown). This is a sample that favours compounds with a hit; in the whole collection about 2.2% have one here. Unless noted, no stated cut-off is given here; in the data, active means inhibition above about 22%; inactive means the rest.

CCc1ccc(OCC(=O)OCC(=O)NCCNC(=O)COC(=O)COc2ccc(CC)cc2)cc1	none (no result: BaF3 tox, APP transl inh, Ba/F3 V617F tox)
Cc1cccc(NC(=O)CSc2nc3ccccc3nc2N2CCCCC2)c1	IEC-6 tox 43.1 (no result: BaF3 tox, APP transl inh, Ba/F3 V617F tox) | IEC-6 cytotox cf 28.7
O=C(NC(=O)C(F)(F)F)Nc1ccc(S(=O)(=O)Nc2nccs2)cc1	none (no result: BaF3 tox, APP transl inh, Ba/F3 V617F tox)
O=C(Nc1nc(-c2ccccn2)cs1)c1ccc(Br)s1	IEC-6 tox 30 | IEC-6 cytotox cf 70
O=C(Nc1ccc([N+](=O)[O-])cc1)Nc1ccon1	aSyn UTR inh 74.0, IEC-6 tox 81.6 (no result: BaF3 tox, APP transl inh, Ba/F3 V617F tox) | IEC-6 cytotox cf 57.0
COc1ccc(C(=O)c2ccc(OC)c(N)c2)cc1N	BaF3 tox 80.6, IEC-6 tox 76.4, APP transl inh 90.8, Ba/F3 V617F tox 80.8 | IEC-6 cytotox cf 61.0
O=C(COc1ccc(Cl)cc1)Nc1ccc(N2CCN(C(=O)c3ccco3)CC2)cc1	none
